Assay results from PubChem BioAssay (NCATS).
Inconclusive results are not listed. The source made the active and inactive calls. The call rests on the fitted dose curve; in most records, active means well fitted curve in the direction sought with a large enough effect; inconclusive means small, poorly fitted or top-dose-only effect, or another doubt; inactive means no such curve, though single readings can be large; an effect the other way counts as inactive or inconclusive.

What was measured:
[1] = OV-KATE Cancer Cell Toxicity qHTS against the NCATS CANVASS Library (AID 1347345)
Procedure, shortened: (§1)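 Cells were seeded at 1000 per well, allowed 4 h at 37 degrees C/5% CO2, then pin-treated with an 11-point compound series. After 72 h, viability was read as CellTiter-Glo luminescence following 15min at room temperature.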

[2] = UWB1.289 Cancer Cell Toxicity qHTS against the NCATS CANVASS Library (AID 1347347); further: nearly all actives have a fitted effect of over 60% in size; further: potency means the concentration at half of the fitted maximal effect
Procedure, shortened: as §1

[3] = Panc-1005 Cancer Cell Toxicity qHTS against the NCATS CANVASS Library (AID 1347349); further: nearly all actives have a fitted effect of over 60% in size; further: potency means the concentration at half of the fitted maximal effect
Procedure, shortened: as §1

[4] = U-118MG Cancer Cell Toxicity qHTS against the NCATS CANVASS Library (AID 1347351); further: potency means the concentration at half of the fitted maximal effect
Procedure, shortened: as §1

[5] = COV-362 Cancer Cell Toxicity qHTS against the NCATS CANVASS Library (AID 1347352); further: series mostly up to about 38 µM
Procedure, shortened: (§2)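 Toxicity was measured as CellTiter-Glo luminescence after 72 h exposure to an 11-point compound series. Compound was added to 1000 cells/well 4 h after seeding.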

[6] = UWB1.289-WTBRCA1 Cancer Cell Toxicity qHTS against the NCATS CANVASS Library (AID 1347354); further: potency means the concentration at half of the fitted maximal effect
Procedure, shortened: as §2

[7] = KB-8-5-11 Cancer Cell Toxicity qHTS against the NCATS CANVASS Library (AID 1347364); further: nearly all actives have a fitted effect of over 75% in size; further: potency means the concentration at half of the fitted maximal effect
Procedure, shortened: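 Viability read as CellTiter-Glo luminescence after 72 h at 37 °C, 5% CO2. 11-point compound series on 500 KB-8-5-11 cells/well in DMEM/10% FBS. Follow-up plating included 1 uM tariquidar in the medium.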

[8] = SDT Cancer Cell Toxicity qHTS against the NCATS CANVASS Library (AID 1347365); further: nearly all actives have a fitted effect of over 60% in size; further: potency means the concentration at half of the fitted maximal effect
Procedure, shortened: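 Cytotoxicity taken from CellTiterGlo ATP luminescence after 72 hr at 37C, 5% CO2. Canine glioma line SDT, 500 cells/well, treated at 11 concentrations; bortezomib dose series as control.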

[9] = qHTS for ATAD5 Agonist screened against the NCATS CANVASS Library (AID 1347367);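 further: luciferase reporter driven by ATAD5 which rises upon DNA damage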
Procedure, shortened: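 Luciferase reporter under ATAD5 control, stably integrated in HEK293T cells (2000/well). Compounds (11 points) incubated 16 h at 37C; viability read first by CellTiter-Fluor, then luminescence reporting ATAD5 activation. MMS positive control.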

[10] = target: Nuclear receptor subfamily 1 group I member 3 (Homo sapiens) (UniProt Q14994); assay: qHTS for Constitutive Androstane Receptor (CAR) Antagonist screened against the NCATS CANVASS Library (AID 1347372); further: potency means the concentration at half of the fitted maximal effect
Chain of Nuclear receptor subfamily 1 group I member 3 (Homo sapiens) (Q14994 whole entry, looked up): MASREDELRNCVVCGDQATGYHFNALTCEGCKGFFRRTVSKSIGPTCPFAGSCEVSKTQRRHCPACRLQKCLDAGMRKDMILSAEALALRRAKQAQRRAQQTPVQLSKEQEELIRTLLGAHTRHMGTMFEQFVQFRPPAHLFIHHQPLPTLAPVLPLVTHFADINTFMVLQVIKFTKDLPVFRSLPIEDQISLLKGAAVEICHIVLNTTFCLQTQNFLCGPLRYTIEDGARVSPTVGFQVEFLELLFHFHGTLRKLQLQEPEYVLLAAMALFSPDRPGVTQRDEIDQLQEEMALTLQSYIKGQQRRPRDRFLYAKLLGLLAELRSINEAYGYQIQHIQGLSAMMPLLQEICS
Procedure, shortened: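 Antagonist mode: compound added alongside 50 nM CITCO to HepG2-hCAR-CYP2B6 reporter cells, 24hr at 37C. Viability by CellTiter-Fluor fluorescence, then CAR-driven luciferase by ONE-Glo luminescence.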

[11] = qHTS for Hypoxia signaling pathway (HIF-1) antagonists against the NCATS CANVASS Library (AID 1347374); further: nearly all actives have a fitted effect of over 60% in size; further: potency means the concentration at half of the fitted maximal effect
Procedure, shortened: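 Antagonism scored as loss of CoCl2-driven (60 uM stock added) HRE beta-lactamase signal, read by CCF4 FRET at 460/530 nm. Compounds were tested in an 11-point series on ME-180 reporter cells for 17 hrs at 37C, with parallel CellTiter-Glo cytotoxicity.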

[12] = DH5-alpha competent E. coli microbial cell viability qHTS against the NCATS CANVASS Library (AID 1347377); settings: outcome: dose series up to 46.1 µM unless noted
Procedure, shortened: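 Bacterial viability as ATP-dependent luminescence (BacTiter-Glo), read after overnight 37 °C exposure of DH5-alpha competent E. coli to compounds in 11-point titration.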

[13] = Secretion counterscreen for inhibitors of the SERCaMP assay screened against the NCATS CANVASS Library (AID 1347390);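 further: light from luciferase secreted into medium read as a measure of general secretion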; further: potency means the concentration at half of the fitted maximal effect
Procedure, shortened: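 SH-SY5Y cells with constitutively secreted GLuc reporter, 1000 cells/well, treated 20 h at 37C with compounds at 0.001 - 77 uM final; secreted luciferase read as luminescence after coelenterazine; Brefeldin A as positive control.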

[14] = qHTS for inhibitors of ER calcium dysfunction: SERCaMP assay screened against the NCATS CANVASS Library (AID 1347393); further: nearly all actives have a fitted effect of over 40% in size; further: potency means the concentration at half of the fitted maximal effect
Procedure, shortened: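 Thapsigargin-induced ER calcium depletion drives GLuc-SERCaMP secretion from SH-SY5Y cells; compounds given 16 h beforehand were scored by lowered coelenterazine luminescence after 4 h challenge.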

[15] = qHTS for inhibitors of Wild type Zika virus screened against the NCATS CANVASS Library (AID 1347396);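 further: ATP luminescence of surviving cells so rescue from viral cell killing; series mostly up to about 46 µM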
Procedure, shortened: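 Vero 766 cells, 1000/well, o/n attach; cpds pin-transferred (11-pt qHTS); WT Zika added; 72 h, 37C, 5% CO2; CellTiter Glo lumi. Uninfected + vehicle = 100% inhibition.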

[16] = HPAF-II Cancer Cell Toxicity qHTS against the NCATS CANVASS Library (AID 1347346); further: nearly all actives have a fitted effect of over 55% in size; further: potency means the concentration at half of the fitted maximal effect
Procedure, shortened: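 Cytotoxicity read-out was CellTiter-Glo luminescence after 72 h at 37 degrees C exposure of HPAF-II cells (1000/well) to compounds in an 11-point titration.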

[17] = SW1088 Cancer Cell Toxicity qHTS against the NCATS CANVASS Library (AID 1347350); further: nearly all actives have a fitted effect of over 75% in size; further: potency means the concentration at half of the fitted maximal effect
Procedure, shortened: as §1

[18] = HEK-293 Cancer Cell Toxicity qHTS against the NCATS CANVASS Library (AID 1347355); further: nearly all actives have a fitted effect of over 65% in size; further: potency means the concentration at half of the fitted maximal effect; on outcome: series mostly up to about 46 µM
Procedure, shortened: as §2

[19] = qHTS for Hypoxia signaling pathway (HIF-1) agonists against the NCATS CANVASS Library (AID 1347375)
Procedure, shortened: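 Beta-lactamase reporter under HRE control in ME-180 cells; compounds (11-point qHTS series) added after 5 hrs plating, then 17 hrs at 37C. FRET substrate read after 2 hr; same-well CellTiter-Glo luminescence gave viability and normalization.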

[20] = target: Nuclear receptor subfamily 1 group I member 3 (Homo sapiens) (UniProt Q14994); assay: qHTS for Constitutive Androstane Receptor (CAR) Agonist screened against the NCATS CANVASS Library (AID 1347373);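 further: every well also contained 1.5 µM PK11195 alongside the test compound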
Procedure, shortened: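 Agonist mode with 1.5uM PK11195 present: compounds for 24hr on HepG2-hCAR-CYP2B6 cells. CellTiter-Fluor fluorescence (ex 405, em 540 nm) gives viability; ONE-Glo luminescence reports CAR activation.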

Measured: Potency

C/C1=C/[C@@H](C)[C@H](O)[C@@H](O)/C=C/CC/C=C/C(=O)O[C@@H]1[C@H](C)C(=O)CCCC1CC(=O)NC(=O)C1
active: [8] 20.9 µM
not listed: [16] | [17] | [18] | [19] | [20]
inactive: all other assays above

C[C@@]12CCC[C@@](C)(C(=O)O)[C@H]1C[C@@H](O)[C@@]13C[C@@H](CC[C@@H]21)[C@](C)(O)C3
not listed: [10] | [20]
inactive: all other assays above

C/C(=C\[C@H](C)C(=O)CCCC1CC(=O)NC(=O)C1)[C@@H]1OC(=O)/C=C/CC/C=C/[C@H](O)[C@@H](O)[C@@H]1C
active: [16] 1.33 µM | [2] 1.18 µM | [3] 0.668 µM | [18] 0.662 µM | [8] 0.264 µM | [10] 3.31 µM | [11] 0.374 µM | [13] 2.72 µM
inactive: [7] | [9] | [20] | [19] | [12] | [14] | [15]

Cc1cc(O)cc2c1C(=O)c1c(O)cc(O)cc1C2=O
not listed: [9]
inactive: all other assays above

O=C(OC[C@H]1O[C@@H](OC(=O)c2cc(O)c(O)c(O)c2)[C@H](OC(=O)c2cc(O)c(O)c(O)c2)[C@@H](OC(=O)c2cc(O)c(O)c(O)c2)[C@@H]1OC(=O)c1cc(O)c(O)c(O)c1)c1cc(O)c(O)c(O)c1
active: [2] 18.8 µM | [3] 8.41 µM | [8] 23.5 µM
inactive: [9] | [10] | [13] | [15]

C/C=C1/CN2C3CC1C1C=CC(=O)N4c5ccccc5[C@@]3(C[C@@H]2C2=C[C@H]3C5CC6N(CC[C@@]67c6ccccc6N(C2=O)[C@@H]37)C/C5=C/C)[C@H]14 (stereo partly drawn)
active: [16] 5.95 µM | [2] 9.41 µM | [3] 7.49 µM | [17] 13.3 µM | [4] 11.9 µM | [6] 16.7 µM | [18] 9.35 µM | [7] 9.35 µM | [8] 10.5 µM | [11] 9.41 µM | [13] 34.3 µM | [14] 0.216 µM
inactive: [20] | [19] | [12]

CC(=O)c1c(C)cc2c(c1O)C(=O)c1c(O)cc(O)cc1C2=O
not listed: [20]
inactive: all other assays above

CC[C@H](O)CCCCC[C@@H]1NC(=O)[C@H]2CCCCN2C(=O)[C@H]([C@H](C)CC)NC(=O)[C@H](Cc2cn(OC)c3ccccc23)NC1=O
active: [16] 3.75 µM | [3] 18.8 µM | [4] 13.3 µM
inactive: [6] | [7] | [20] | [11] | [12] | [13] | [14]

CC(C)=CCC/C(C)=C/Cc1cc([C@@H]2CC(=O)c3c(cc(O)c(CC=C(C)C)c3O)O2)ccc1O
inactive: [4] | [6] | [7] | [8] | [9] | [10] | [19] | [12] | [13] | [15]
active: [17] 14.9 µM | [14] 38.4 µM

C/C=C/C(=O)C1(O)CC2CC(C(=O)O)CC(C)C2C1C1=C2C(=O)NC(=O)C2=C(CCCCC)C(C)O1 (stereo not drawn)
active: [16] 18.8 µM | [17] 7.49 µM | [8] 16.6 µM | [11] 5.94 µM | [14] 19.3 µM
inactive: [7] | [9] | [10] | [20] | [19]

CC(C)=CC[C@H]1C[C@@]2(CC=C(C)C)C(=O)[C@](CC=C(C)C)(C(=O)C(C(=O)c3ccccc3)=C2O)C1(C)C
inactive: [10] | [19] | [12] | [13] | [15]
active: [16] 6.68 µM | [2] 8.38 µM | [3] 13.3 µM | [17] 4.21 µM | [6] 11.8 µM | [18] 23.5 µM | [7] 20.9 µM | [11] 5.94 µM | [14] 30.5 µM

Oc1ccc(C2Oc3cc(O)c4c(c3[C@@H]2c2cc(O)cc(O)c2)[C@H]2C(c3ccc(O)cc3)c3c(O)cc5c(c3[C@H]2C4c2ccc(O)cc2)[C@H](c2cc(O)cc(O)c2)C(c2ccc(O)cc2)O5)cc1 (stereo partly drawn)
active: [8] 9.35 µM
not listed: [1] | [2] | [3] | [5] | [6] | [9] | [19]
inactive: all other assays above

CC1=C2CC[C@]3(C)[C@H](CC=C4[C@@H]5CC(C)(C)CC[C@@H]5C(=O)[C@H](O)[C@]43C)[C@@]2(C)C=C(O)C1=O
active: [11] 9.41 µM | [14] 12.2 µM
inactive: [2] | [6] | [8] | [10] | [20] | [19] | [12] | [13] | [15]
